# Compound activity deposited in PubChem BioAssay by National Center for Advancing Translational Sciences (NCATS).
# Tau fluor counter = Counterscreen qHTS for Inhibitors of Tau Fibril Formation, Fluorescence Polarization. tau K18 P301L Alexa594 fluorescence, heparin fibrillization. hit rate 0.93% among 280,000. Potency, µM (highest dose often 57.7 µM), without a hit: at the top dose activity change, negative = decrease. AID 1463, 2008; also: potency is read from the fitted curve at half-maximal effect; nearly all actives have a fitted effect of over 55% in size
#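 Human K18 P301L tau (15 uM unlabeled plus 0.24 uM Alexa 594-labeled, final) in 100 mM sodium acetate pH 7 was mixed with compound and 20 uM heparin and incubated 6 hr at 37 C.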
# Tau fibril ThT = qHTS for Inhibitors of Tau Fibril Formation, Thioflavin T Binding | recombinant tau K18 P301L (four-repeat tau fragment), heparin-induced fibrillization, ThT fluorescence | Potency, µM (series often up to 57.4 µM), inactives show at the highest dose activity, negative = inhibition, actives largely listed as inhibitors | hit rate 2.1% among 270,000 | AID 1460, 2008; also: potency is read from the fitted curve at half-maximal effect; nearly all actives have a fitted effect of over 55% in size
# Target sequence (P10636 561-689 P618L limits assumed): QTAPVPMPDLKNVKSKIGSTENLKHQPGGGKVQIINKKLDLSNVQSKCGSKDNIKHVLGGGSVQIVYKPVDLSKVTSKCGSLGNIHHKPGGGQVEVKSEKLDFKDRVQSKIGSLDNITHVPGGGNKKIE
#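 K18 P301L tau (15 uM + 0.24 uM Alexa 594-tagged), heparin 20 uM, NaOAc pH 7, 6 h 37 C; ThT 30 uM, 1 h RT, ex 450/em 510 nm.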
# Sfp PPTase inh = qHTS Assay for Inhibitors of Bacillus subtilis Sfp phosphopantetheinyl transferase (PPTase); hit rate 3.5% among 310,000; Biochemical Sfp PPTase activity, qHTS; Potency, µM, for inactives: largest response in the series, negative = inhibition, most hits filed as inhibitors; 4'-phosphopantetheinyl transferase ffp (Bacillus subtilis), Q9F4F7;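 also: the enzyme is Sfp with the accession as filed and its product quenches rhodamine fluorescence; potency is read from the fitted curve at half-maximal effect; 0% = enzyme reaction without inhibitor and -100% = no enzyme wells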
#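 Sfp 15 nM + cpd, 15 min RT; start w/ rhodamine-CoA 5 uM, BHQ-2-YbbR 12.5 uM (final); 50 mM Hepes pH 7.6, 10 mM MgCl2, 0.01% NP-40, 0.01% BSA; read 525/598 nm at 0 and 30 min.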
# Coupling enz = qHTS Assay for Inhibitors of Fructose-1,6-bisphosphate Aldolase from Giardia Lamblia: Coupling assay counterscreen; activity change, negative = inhibition, % at 58.2 µM, hits read low; hit rate 0.67% among 290,000; coupling enzyme system counterscreen, AmpLite Red fluorescence; in the data active = activity change below about -30%
#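 Compounds tested against the coupling enzymes alone at 57.5 uM final; readout was AmpLite Red fluorescence (525/598 nm) after 20 min at RT.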
# G9a inh = qHTS Assay for Inhibitors of Histone Lysine Methyltransferase G9a; G9a H3K9 monomethylation, AlphaScreen, 2 h; hit rate 8.8% among 350,000; Potency, µM (top dose mostly 102 µM), for inactives: at the highest dose activity, negative = inhibition, actives largely listed as inhibitors; Histone-lysine N-methyltransferase EHMT2 (Homo sapiens), Q96KQ7; also: potency is read from the fitted curve at half-maximal effect; nearly all actives have a fitted effect of over 75% in size
# Target sequence (Q96KQ7 913-1193 limits assumed): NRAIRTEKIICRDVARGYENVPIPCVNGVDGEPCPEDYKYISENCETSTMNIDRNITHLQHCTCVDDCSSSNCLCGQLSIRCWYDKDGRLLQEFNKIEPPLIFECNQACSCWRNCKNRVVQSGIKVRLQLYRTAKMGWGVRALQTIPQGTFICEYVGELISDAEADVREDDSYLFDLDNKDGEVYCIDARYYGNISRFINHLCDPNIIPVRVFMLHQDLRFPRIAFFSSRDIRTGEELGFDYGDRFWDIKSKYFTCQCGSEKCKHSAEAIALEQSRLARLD
#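 Enzyme 20 nM + cpd, 15 min RT; add b-H3K9 pep 500 nM / SAM 20 uM; 2 h RT; anti-H3K9me1 Ab 0.5 ug/mL + SA donor / anti-rabbit acceptor beads 20 ug/mL each, 10 min; AlphaScreen read.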
# Tau fibril FP = qHTS for Inhibitors of Tau Fibril Formation, Fluorescence Polarization; K18 P301L tau heparin fibrillization, Alexa594 FP, 6 h; Potency, µM (doses to about 57.7 µM), inactives show at the top dose activity, negative = inhibition, most hits filed as inhibitors; hit rate 0.39% among 280,000; Microtubule-associated protein tau (Homo sapiens), P10636; AID 1468, 2008; also: potency is read from the fitted curve at half-maximal effect; nearly all actives have a fitted effect of over 55% in size
#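 Human K18 P301L fragment (15 uM unlabeled plus 0.24 uM Alexa 594-labeled) in 100 mM sodium acetate pH 7 with compound, aggregation induced by 20 uM heparin for 6 hr at 37 C. ThT (30 uM) added for 1 hr, then Alexa 594 FP read.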
# Starred values were filed as active, the others as inactive; u = inconclusive; x = no result given; [ ] = remark or other dose. An excerpt weighted towards active compounds, which were near 11% of everything screened. Unless noted, calls follow the shape of the dose curve; as a rule, active = well fitted curve in the direction sought with a large enough effect; inconclusive = small, poorly fitted or top-dose-only effect, or another doubt; inactive = no such curve, though single readings can be large; an effect the other way counts as inactive or inconclusive. Unless noted, % is scaled to controls: 0 for no effect and ±100 for the full control effect.
SMILES,Tau fluor counter,Tau fibril ThT,Sfp PPTase inh,Coupling enz,G9a inh,Tau fibril FP
Cc1ccnc(NC(=O)c2cc(-c3ccc(Cl)s3)nc3ccccc23)c1,x,x,x,x,0%,x
CC(=O)c1cccc(OCC(O)CNCCc2ccc(Cl)cc2)c1 (centres undefined),x,x,-27%,2,u,x
Cc1ccc(C(=O)O)cc1NC(=O)CCc1ccccc1,-5%,-7%,19%,5,5%,-7%
O=C(O)c1cccc(NC(=S)NC(=O)c2ccncc2)c1,1%,-6%,u,5,45µM*,5%
O=S(=O)(NCc1csc(-c2ccccc2)n1)c1ccc(Cl)s1,6%,10%,-27%,-36*,u,-2%
COc1cc(OC)c(N(C)S(=O)(=O)c2cccc(C(=O)OCC(=O)c3c[nH]c4ccccc34)c2)cc1Cl,u,10%,16%,-4,u,13µM*
CCCCn1c(SCc2ccc(C(=O)OC)o2)nc2cc(S(N)(=O)=O)ccc21,-3%,-5%,56µM*,-10,4%[59 µM],-2%
CC1(C(=O)OCC(=O)c2c[nH]c3ccccc23)CC1(Cl)Cl (centres undefined),u,-12%,15%,-2,-9%[59 µM],u
CCCCN(C(=O)C1CC(=O)N(c2ccc(C)cc2)C1)c1c(N)n(CCC)c(=O)[nH]c1=O (centres undefined),x,x,x,x,45µM*,x
CC1CCN(S(=O)(=O)c2ccc3c(c2)CCN3)CC1,-5%,7%,x,x,17%[59 µM],-2%
CSc1nc(O)c(C(c2ccccc2)c2c(O)nc(SC)[nH]c2=O)c(=O)[nH]1,x,x,-16%,10,u,x
Cc1nc2cc3nc(C)sc3cc2s1,-9%,u,40µM*,-7,7.1µM*,-3%
CCOC(=O)c1ccc(NC(=O)CCn2ccc(C)n2)cc1,3%,-2%,x,x,13%[59 µM],-1%
CCc1ccc(N2C(=O)CC(N(CC3CCCO3)C(=O)/C=C/C(=O)O)C2=O)cc1 (centres undefined),5%,1%,-4%,3,89µM*,4%
COc1cccc(CN2CCNC(=O)C2CC(=O)N(C)CC2CCOCC2)c1OC (centres undefined),x,x,4%,-4,u,x
COc1ccc(/C=N/NC(=S)Nc2cccc(C(=O)O)c2)cc1OC,-7%,-17%,-18%,0,u,-16%
Cc1cc(C)c(NC(=S)N(CCN(C)C)Cc2cccs2)c(C)c1,-8%,-4%,-15%,-8,-4%[59 µM],-2%
CC(=O)Nc1ccc(C2C(=O)c3ccccc3C2=O)cc1,u,u,3%,2,50µM*,3%
CSc1ccccc1NC(=O)Nc1cccc2ccccc12,x,x,10%,x,79µM*,x
COc1ccc(-n2cnnc2SCC(=O)Nc2ccc(C(N)=O)cc2)cc1,x,x,11%,2,-11%,x
COc1ccc2c(c1)c1c(c(=O)n(-c3ccccc3)c(=O)n1CC(=O)Nc1ccc(C)c(C)c1)n2C,2%,7%,x,x,-5%[59 µM],-2%
Cc1ccc(S(=O)(=O)N2CCOCC2)cc1NC(=O)CSc1nc(N)cc(=O)[nH]1,-7%,-12%,71µM*,9,x,-5%
CCN(Cc1ccccc1)S(=O)(=O)c1ccc(C(=O)N(CCCN(C)C)c2nc3cc(OC)ccc3s2)cc1,x,x,x,x,45µM*,x
CCC(=O)Nc1ccc(N2CCN(Cc3ccccc3)CC2)cc1,-2%,-12%,12%,0,50µM*,-3%
CN(C)c1ccc(C(=O)/C=C/c2ccco2)cc1,-26%,10µM*,50µM*,-2,13µM*,-5%
SMILES,Tau fluor counter,Tau fibril ThT,Sfp PPTase inh,Coupling enz,G9a inh,Tau fibril FP
CCC(C)Sc1nnc(Cc2cc(=O)[nH]c(=O)[nH]2)n1-c1ccc(F)cc1 (centres undefined),-9%,-9%,u,2,40µM*,-1%
C[C@@H](c1ccccc1)N1C(=O)[C@H]2[C@@H]3[C@H](O)[C@H](O)CC(=O)[C@H]3CC[C@H]2C1=O,-3%[11.6 µM],-6%[11.5 µM],25%,1,x,3%[11.6 µM]
CCOc1ccc(-n2cc(-c3ccccc3)c3c(=O)[nH]cnc32)cc1,u,u,-9%,0,45µM*,-10%
CCn1c2ccccc2c2cc(CNCc3ccc(OC)cc3OC)ccc21,-21%,u,22µM*,-2,40µM*,-4%
COc1cccc(C2NC(C(=O)O)CCC2C)c1 (centres undefined),-8%[11.6 µM],-6%[11.5 µM],10%,2,x,-12%[11.6 µM]
O=C(Nc1ccccc1)n1ccc(-c2ccc(-n3ccnc3)cc2)n1,-1%,-4%,-11%,-2,17%,3%
C=CCn1c(-c2ccc(Cl)cc2)cnc1SC(C)C(N)=O (centres undefined),-10%,-4%,-4%,-1,10µM*,-6%
Cc1ccc(S(=O)(=O)N2CCN(S(=O)(=O)N3CCCCC3)CC2)cc1,4%,8%,13%,3,12%[59 µM],5%
CC(=O)Nc1cccc(C(=O)/C=C/c2ccc(F)cc2)c1,4%,u,-24%,-5,x,12%
CC(=O)Nc1nc(=S)ss1,-14%,u,16µM*,6,u,u
O=C(O)c1[nH]c2ccccc2c1C(c1ccccc1)c1c(C(=O)O)[nH]c2ccccc12,x,x,20%,14,-50%,x
O=C(Oc1ccc(N(C(=O)c2ccncc2)S(=O)(=O)c2ccc(Cl)cc2)cc1)c1ccncc1,-7%,u,12%,-2,50µM*,7%
O=C(c1cccc(F)c1)N1CCC[C@@]2(CCN(Cc3ccccc3)C2)C1,x,x,9%,1,4%[12.7 µM],x
[O-][n+]1ccccc1SSc1cccc[n+]1[O-],x,x,0.71µM*,x,1.3µM*,x
Cc1ccc(S(=O)(=O)NC2OC(=O)C(Cl)=C2Cl)cc1 (centres undefined),-19%,28µM*,-2%,2,u,u
O=C(/C=C/c1cccc([N+](=O)[O-])c1)Nc1cccc(NC(=O)c2cccs2)c1,13µM*[quencher],u,31%,-3,-49%[59 µM],u
O=C(CSCc1cnn(-c2ccccc2)c1-n1cccc1)N1CCN(Cc2ccccc2)CC1,-16%,u,-5%,1,40µM*,4%
COc1ccc(/C(=C/Nc2cccc(Br)c2)C(C)=O)cc1OC,-10%,-13%,7%,1,u,6%
CC(=O)Nc1ccc(Nc2ncnc(N)c2[N+](=O)[O-])cc1,11%,-9%,17%,2,u,-2%
